Records with an inconclusive call do not appear. Entries that show only a call come without a potency. Where a structure was tested more than once in an assay, its records may differ in their call. Calls of active or inactive are those of the source. Unless noted, the call rests on the fitted dose curve; in most records, active means well fitted curve in the direction sought with a large enough effect in the repeat runs; inconclusive means weak or mixed curves; inactive means no such curve, though single readings can be large; an effect the other way counts as inactive or inconclusive.
What was measured:
[1] = A CellTox Green Cytotoxicity Assay to monitor cytotoxicity in HepG2 cells - 32 hour (AID 1224883); further: nearly all actives have a fitted effect of over 50% in size; further: potency means the concentration at half of the fitted maximal effect
Procedure, shortened: (§1)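 HepG2 cells were seeded together with the CellTox Green dye at 600 cells/well, left 5 h at 37 C/5% CO2, then given compounds in DMSO. Fluorescence from dye bound to dead-cell DNA was read repeatedly over 40 h of treatment at 37 C.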

[2] = qHTS RealTime-Glo MT Cell Viability Assay in HepG2 cells - 16 hour (AID 1224885); further: nearly all actives have a fitted effect of over 50% in size
Procedure, shortened: (§2)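 HepG2 suspension premixed with RealTime-Glo reagents is plated at 600 cells per well and left 5 h at 37 C/5% CO2. Compounds in DMSO then go in, and bioluminescence reflecting viable cell number is recorded over 40 h.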

[3] = qHTS RealTime-Glo MT Cell Viability Assay in HEK293 cells - 24 hour (AID 1224886); further: top concentration of the series differs between compounds; nearly all actives have a fitted effect of over 50% in size
Procedure, shortened: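 Reads taken at 0, 8, 16, 24, 32 and 40 h from the same wells. HEK293 cells (600/well) carried RealTime-Glo reagents from seeding, with compound added after a 5 h settle at 37 C.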

[4] = qHTS RealTime-Glo MT Cell Viability Assay in HEK293 cells - 8 hour (AID 1224887); further: top concentration of the series differs between compounds; nearly all actives have a fitted effect of over 50% in size
Procedure, shortened: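 HEK293 cells mixed with RealTime-Glo reagents (NanoLuc plus cell-permeant prosubstrate) at 600 cells/well, preincubated 5 h at 37 C/5% CO2, then given 23 nL compound in DMSO. Nonlytic luminescence from viable cells was read at 0, 8, 16, 24, 32 and 40 h.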

[5] = A CellTox Green Cytotoxicity Assay to monitor cytotoxicity in HEK293 cells - 16 hour (AID 1224888); further: nearly all actives have a fitted effect of over 35% in size
Procedure, shortened: (§3)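 HEK293 cells premixed with CellTox Green dye were seeded at 600 cells/well and left 5 h at 37 C/5% CO2 before pin transfer of 23 nL compound in DMSO. Fluorescence from dye bound to dead-cell DNA was read during 40 h treatment.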

[6] = qHTS RealTime-Glo MT Cell Viability Assay in HepG2 cells - 0 hour (AID 1224889); further: nearly all actives have a fitted effect of over 50% in size
Procedure, shortened: as §2

[7] = A CellTox Green Cytotoxicity Assay to monitor cytotoxicity in HepG2 cells - 8 hour (AID 1224890); further: nearly all actives have a fitted effect of over 45% in size
Procedure, shortened: as §1

[8] = qHTS assay to identify small molecule antagonists of the estrogen receptor alpha (ER-alpha) signaling pathway using the BG1 cell line in the presence of 0.1 nM 17-beta-estradiol - cell viability counter screen (AID 1259241); further: nearly all actives have a fitted effect of over 40% in size
Procedure, shortened: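 VM7Luc4E2 cells (endogenous ER-alpha, 4×ERE-luciferase), hormone-starved 5 days in charcoal-stripped FBS, were treated with compounds plus 0.1 nM 17beta-estradiol for 22 hr at 37C; viability read in same wells as CellTiter-Fluor live-cell protease fluorescence.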

[9] = qHTS assay to identify small molecule antagonists of the androgen receptor (AR) signaling pathway using the MDA cell line in the presence of 0.5 nM R1881 - cell viability counter screen (AID 1259242); further: nearly all actives have a fitted effect of over 45% in size
Procedure, shortened: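 MDA-kb2 cells (human breast carcinoma, stably carrying MMTV-luciferase reporter) were exposed to compounds with 0.5 nM R1881 (final) for 16 hr at 37C, 0% CO2; viability then read as live-cell protease fluorescence (CellTiter-Fluor, 30 min) in the same wells.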

[10] = target: Estrogen receptor (Homo sapiens) (UniProt P03372); test: qHTS assay to identify small molecule antagonists of the estrogen receptor alpha (ER-alpha) signaling pathway using the BG1 cell line in the presence of 0.1 nM 17-beta-estradiol (AID 1259244); further: nearly all actives have a fitted effect of over 50% in size
Procedure, shortened: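 VM7Luc4E2 cells (endogenous full-length ER-alpha, stable 4xERE-luciferase) were grown 5 days in phenol red-free medium with charcoal-stripped FBS, then exposed 22 h at 37C to compounds plus 0.1 nM (final) 17beta-estradiol; ONE-Glo luminescence read-out.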

[11] = qHTS assay to identify small molecule phospholipidosis (PLD) inducers (AID 1259344; active means well fitted curve in the direction sought with a large enough effect; an effect the other way counts as inactive or inconclusive)
Procedure, shortened: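 HepG2 cells, 900/well, treated with compound plus LipidTOX Red for 24 h at 37 C; amiodarone positive and DMSO negative controls. Fixed with paraformaldehyde/Hoechst, then high-content imaging scored LipidTOX pit count and integrated intensity per well and per cell.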

[12] = qHTS assay to identify small molecule HDAC inhibitors (AID 1259364); further: top concentration of the series differs between compounds; nearly all actives have a fitted effect of over 45% in size
Procedure, shortened: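 Wild-type HCT-116 cells were plated overnight, exposed to compounds for 2 h at 37 °C, then given HDAC-Glo class I/II luminogenic reagent for 30 min at room temperature before luminescence was read.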

[13] = qHTS assay to identify small molecule HDAC inhibitors - cell viability counter screen (AID 1259365)
Procedure, shortened: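 Wild-type HCT-116 cells were seeded at 1,500 per well, incubated overnight at 37 C, then exposed to compounds in DMSO for 2hr. Viability was read by CellTiter-Glo luminescence after 30min at room temperature.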

[14] = qHTS assay to identify small molecule agonists of the sonic hedgehog signaling (Shh) pathway - cell viability counter screen (AID 1259366); further: nearly all actives have a fitted effect of over 50% in size
Procedure, shortened: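 NIH/3T3-derived 3T3 Gli1-Luc cells (stable Gli1-responsive firefly luciferase reporter) were seeded, rested 4 hr at 37 C/5% CO2, then exposed to compounds in DMSO for 24 hr; viability was read by CellTiter-Fluor fluorescence in the same wells.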

[15] = qHTS assay to identify small molecule antagonists of the sonic hedgehog signaling (Shh) pathway - cell viability counter screen (AID 1259367); further: nearly all actives have a fitted effect of over 55% in size
Procedure, shortened: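 NIH/3T3-derived Gli1-Luc reporter cells, 2,000/well, plated 4 hr before compound addition, then stimulated with conditioned medium for 24 hr at 37C. Viability measured in the same wells by CellTiter-Fluor fluorescence, reagent added at 23 hr for 1 hr.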

[16] = qHTS assay to identify small molecule agonists of the sonic hedgehog signaling (Shh) pathway (AID 1259368; calls by dose curve; further: series mostly up to about 92 µM; nearly all actives have a fitted effect of over 15% in size)
Procedure, shortened: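 NIH/3T3-derived 3T3Gli1-Luc cells carrying a stably integrated Gli1 response element–firefly luciferase reporter were plated, left 4 hr at 37 C, then given compounds in DMSO for 24 hr. Luminescence was read 30 min after adding luciferase reagent.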

[17] = qHTS assay to identify small molecule antagonists of the sonic hedgehog signaling (Shh) pathway (AID 1259369; calls by dose curve; further: nearly all actives have a fitted effect of over 45% in size)
Procedure, shortened: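 NIH/3T3-derived 3T3Gli1-Luc cells with stably integrated Gli1-Luc reporter were preincubated 4hr at 37 C, then given compounds in DMSO plus Shh conditioned medium and incubated 24hr. Firefly luciferase luminescence read after 30min reagent at room temperature.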

[18] = target: Estrogen receptor beta (Homo sapiens) (UniProt Q92731); test: qHTS assay to identify small molecule agonists of the estrogen receptor beta (ER-beta) signaling pathway (AID 1259377; active means well fitted activation curve with a large enough effect in the signal ratio in the repeat runs, not every such curve was filed as active; the % refers to the signal ratio)
Procedure, shortened: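 ER-beta-UAS-bla HEK293T (GripTite) cells carrying a UAS-driven beta-lactamase reporter, in medium with 2% charcoal-stripped FBS, were exposed to compounds for 16 hr at 37C; LiveBLAzer B/G FRET substrate was then added and fluorescence read after 2 hours at room temperature.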

[19] = A CellTox Green Cytotoxicity Assay to monitor cytotoxicity in HEK293 cells - 8 hour (AID 1224884); further: nearly all actives have a fitted effect of over 35% in size
Procedure, shortened: as §3

[20] = target: Androgen receptor (Homo sapiens) (UniProt P10275); test: qHTS assay to identify small molecule antagonists of the androgen receptor (AR) signaling pathway using the MDA cell line in the presence of 0.5 nM R1881 (AID 1259243); further: nearly all actives have a fitted effect of over 50% in size
Procedure, shortened: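 MDA-kb2 human breast carcinoma cells carrying an MMTV-luciferase reporter (AR- and GR-responsive) were plated, rested 5 hr at 37C, dosed with compounds, then stimulated with 0.5 nM R1881 (final) for 16 hr; luminescence was read after ONE-Glo.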

Chain of Estrogen receptor beta (Homo sapiens) (Q92731 whole entry, looked up): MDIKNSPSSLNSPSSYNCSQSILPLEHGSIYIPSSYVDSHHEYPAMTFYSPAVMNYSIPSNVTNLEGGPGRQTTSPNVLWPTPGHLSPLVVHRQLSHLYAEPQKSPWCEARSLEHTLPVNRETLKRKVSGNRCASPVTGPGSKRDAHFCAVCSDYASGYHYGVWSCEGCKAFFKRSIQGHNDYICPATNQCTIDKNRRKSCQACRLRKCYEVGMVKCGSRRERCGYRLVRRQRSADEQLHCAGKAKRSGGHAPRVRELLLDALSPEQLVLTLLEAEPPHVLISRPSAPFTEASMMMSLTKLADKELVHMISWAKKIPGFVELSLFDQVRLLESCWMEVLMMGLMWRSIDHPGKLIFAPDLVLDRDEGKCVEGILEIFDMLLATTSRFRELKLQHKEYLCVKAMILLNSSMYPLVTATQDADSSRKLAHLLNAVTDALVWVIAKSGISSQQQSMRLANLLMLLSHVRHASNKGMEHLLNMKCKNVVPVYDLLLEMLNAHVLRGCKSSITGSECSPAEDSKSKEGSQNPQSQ
Chain of Androgen receptor (Homo sapiens) (P10275 whole entry, looked up): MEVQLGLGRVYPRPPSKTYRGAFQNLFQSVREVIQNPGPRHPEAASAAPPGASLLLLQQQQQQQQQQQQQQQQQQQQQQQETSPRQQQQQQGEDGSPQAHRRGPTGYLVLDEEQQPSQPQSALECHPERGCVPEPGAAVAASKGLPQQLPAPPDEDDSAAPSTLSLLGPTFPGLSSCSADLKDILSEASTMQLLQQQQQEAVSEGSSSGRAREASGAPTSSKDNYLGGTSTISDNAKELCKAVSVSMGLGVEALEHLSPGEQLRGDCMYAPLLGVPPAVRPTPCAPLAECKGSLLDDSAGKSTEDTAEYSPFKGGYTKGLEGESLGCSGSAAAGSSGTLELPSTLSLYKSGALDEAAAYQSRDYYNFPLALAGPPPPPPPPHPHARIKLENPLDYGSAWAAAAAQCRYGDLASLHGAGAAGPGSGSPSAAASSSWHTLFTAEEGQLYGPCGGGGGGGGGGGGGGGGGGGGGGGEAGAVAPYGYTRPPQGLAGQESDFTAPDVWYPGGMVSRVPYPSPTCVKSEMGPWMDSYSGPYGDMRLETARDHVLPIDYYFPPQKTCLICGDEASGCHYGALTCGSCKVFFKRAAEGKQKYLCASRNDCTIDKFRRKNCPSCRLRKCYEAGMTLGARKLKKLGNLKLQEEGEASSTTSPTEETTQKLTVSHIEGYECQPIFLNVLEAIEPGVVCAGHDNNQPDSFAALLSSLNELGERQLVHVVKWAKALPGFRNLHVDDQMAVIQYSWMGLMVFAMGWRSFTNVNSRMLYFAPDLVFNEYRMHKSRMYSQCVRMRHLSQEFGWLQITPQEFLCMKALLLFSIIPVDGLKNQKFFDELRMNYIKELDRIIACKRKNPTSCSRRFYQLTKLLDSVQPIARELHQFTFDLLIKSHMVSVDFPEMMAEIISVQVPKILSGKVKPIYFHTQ
Chain of Estrogen receptor (Homo sapiens) (P03372 whole entry, looked up): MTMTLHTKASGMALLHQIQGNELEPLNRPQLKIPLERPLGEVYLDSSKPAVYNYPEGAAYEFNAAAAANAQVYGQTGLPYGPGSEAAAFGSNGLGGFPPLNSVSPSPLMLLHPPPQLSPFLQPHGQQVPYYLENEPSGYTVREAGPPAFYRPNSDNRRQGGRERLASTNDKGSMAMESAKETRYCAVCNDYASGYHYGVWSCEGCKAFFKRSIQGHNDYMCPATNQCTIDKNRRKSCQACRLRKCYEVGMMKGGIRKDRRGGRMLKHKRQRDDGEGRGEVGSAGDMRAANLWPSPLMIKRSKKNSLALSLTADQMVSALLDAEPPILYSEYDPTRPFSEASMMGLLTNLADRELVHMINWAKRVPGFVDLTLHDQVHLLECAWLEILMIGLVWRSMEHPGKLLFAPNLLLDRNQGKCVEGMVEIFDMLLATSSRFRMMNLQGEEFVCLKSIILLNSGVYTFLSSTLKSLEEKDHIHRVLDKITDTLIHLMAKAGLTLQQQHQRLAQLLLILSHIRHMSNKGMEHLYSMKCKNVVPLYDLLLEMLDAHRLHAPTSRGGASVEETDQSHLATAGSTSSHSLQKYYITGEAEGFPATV

Compound	Potency [1]	Potency [2]	Potency [3]	Potency [4]	Potency [5]	Potency [6]	Potency [7]	Potency [8]	Potency [9]	Potency [10]	outcome [11]	Potency [12]	outcome [13]	Potency [14]	Potency [15]	outcome [16]	Potency [17]	outcome [18]	Potency [19]	Potency [20]
OC(Cn1cncn1)(Cn1cncn1)c1ccc(F)cc1F	inactive	inactive	inactive	inactive	inactive	inactive	inactive	inactive	inactive	inactive	inactive	inactive	inactive	inactive	inactive	inactive	inactive	inactive		
OCCc1ccccc1	inactive	inactive	inactive	inactive	inactive	inactive		inactive	inactive		inactive	inactive	inactive	inactive		inactive	inactive		inactive	
O=S(=O)(O)NC1CCCCC1	inactive	inactive	inactive	inactive	inactive	inactive		inactive	inactive		inactive	inactive	inactive	inactive		inactive	inactive		inactive	
O=C(c1ccccc1)c1ccccc1	inactive	inactive	inactive	inactive	inactive	inactive		inactive	inactive		inactive	inactive	inactive	inactive	inactive	inactive	inactive		inactive	inactive
C1N2CN3CN1CN(C2)C3	inactive	inactive	inactive	inactive	inactive	inactive	inactive	inactive	inactive		inactive	inactive	inactive	inactive	inactive	inactive	inactive	inactive		inactive
NS(=O)(=O)c1cc(C(=O)O)c(NCc2ccco2)cc1Cl	19.6 µM (active) and inactive	inactive	inactive		inactive	inactive		inactive	inactive	inactive	inactive	inactive	inactive	inactive	inactive	inactive	inactive		inactive	
CCOc1ccc(NC(=O)CC(C)O)cc1 (configuration not stated)	inactive	inactive	inactive	inactive	inactive	inactive	inactive	inactive	inactive		inactive	inactive	inactive	inactive		inactive	inactive		inactive	
CCCCOC(=O)CC(CC(=O)OCCCC)(OC(C)=O)C(=O)OCCCC	inactive	inactive	inactive	inactive	inactive	inactive	inactive	inactive	inactive		inactive	inactive	inactive	inactive		inactive	inactive	inactive	inactive	
O=S(=O)(O)c1ccc2cc(O)ccc2c1	inactive	inactive	inactive	inactive	inactive	inactive	inactive	inactive	inactive			inactive	inactive	inactive		inactive	inactive		inactive	
